# The panel holds about 83,000 compounds, 20% with a hit somewhere; the sample as a whole holds those more often.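 For each line, cells grew in 96-well plates with the test compound present at a single concentration for 48 hours.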 The source made the active and inactive calls. Rule for the calls: active = growth percent below 10; inactive = the rest.
# Tested on: SF-268 CNS
# Assay: NCI-60 one-dose screen, 48 h (100 = growth as untreated, 0 = no growth, -100 = all killed)
# Conditions: 10 µM unless noted
row,SMILES,growth
1,COc1ccc(OC)c(N(CCN2C(=O)c3ccccc3C2=O)C(=O)CCl)c1,35.3% (inactive)
2,O=C(NC1CCN(Cc2ccccc2)CC1)c1cc(C(=O)NC2CCN(Cc3ccccc3)CC2)cc(C(=O)NC2CCN(Cc3ccccc3)CC2)c1,71.4% (inactive)
3,CCOC(=O)c1c(Cl)c2c(n1Cc1ccccc1)-c1oncc1CCC2,86.7% (inactive)
4,O=C(/C=C/c1ccccn1)c1ccc(OCc2nnc(-c3ccc(Cl)cc3)o2)cc1,28.6% (inactive)
5,CSc1nc2c(c(=O)n1C)N=C1c3ccccc3C(=O)C1C(c1ccccc1)N2 (stereo not drawn),81.7% (inactive)
6,CC/C=C\C[C@H](O)C/C=C1/C(=O)C=C[C@@H]1C/C=C\CCCC(=O)OCCS(=O)(=O)c1ccccc1,42.6% (inactive)
7,Cc1cc(Nc2ccc(OCc3ccccc3)cc2)nc2cc(O)ccc12,79.8% (inactive)
8,CSc1nc2c(c(=O)[nH]1)N=C1c3ccccc3C(=O)C1C(c1ccc(F)cc1)N2 (stereo not drawn),65.5% (inactive)
9,CCOc1ccccc1CN1CCc2nc3cc(C(C)(C)C)[nH]n3c(=O)c2C1,105% (inactive)
10,O=C(NC(=S)Nc1cccc(NC(=S)NC(=O)c2ccccc2)c1)c1ccccc1,56.1% (inactive)
11,CCOC(=O)c1c2c(n3cccc(Cl)c13)C(=O)c1ncccc1C2=O,41.1% (inactive)
12,O=C(NN1C(=O)CSC1c1ccc(Cl)cc1)c1[nH]c2ccc(F)cc2c1-c1ccccc1 (stereo not drawn),65.1% (inactive)
13,COc1ccc(-n2c(C(O)c3ccccc3)nn(CN3CCOCC3)c2=S)cc1 (stereo not drawn),103% (inactive)
14,COc1ccc(C2Nc3ncnc(N)c3N=C3c4ccccc4C(=O)C32)cc1 (stereo not drawn),84% (inactive)
15,Nc1nc(N)c2c(n1)NC1(C=C(O)c3ccccc31)C1=C(N2)c2ccccc2C1=O (stereo not drawn),104% (inactive)
16,CCOC(=O)c1cnc2ccc(Cl)cc2c1NCCCN(C)C,1.81% (active)
17,CCCCCCc1cc2cc(-c3nc4ccccc4[nH]3)c(=Nc3ccccc3C)oc2cc1O,65.5% (inactive)
18,OC(c1ccccc1)c1nnc(SCc2ccccc2)n1Cc1ccccc1 (stereo not drawn),94.2% (inactive)
19,CC(=O)O[C@@H]1/C=C/C(=O)N[C@@H](C)CCC/C=C/[C@@H]2CCC[C@H]21,104% (inactive)

row,SMILES,growth
1,COc1ccc(C2Nc3nc(OC)n(C)c(=O)c3N=C3c4ccccc4C(=O)C32)cc1 (stereo not drawn),81% (inactive)
2,CN1CCN(c2nc(Nc3ccc(O)cc3)nc3ccccc23)CC1,52.5% (inactive)
3,COc1ccc(/C=C2\SC(=Nc3ccccc3)NC2=O)cc1,-82.5% (active)
4,CCOC(=O)c1cc2c(n1Cc1cc(OC)c(OC)c(OC)c1)-c1oncc1CCC2,46.1% (inactive)
5,Cn1c2c(c(=O)[nH]c1=O)NC1=C(C(=O)c3ccccc31)C1(C=C(O)c3ccccc31)N2 (stereo not drawn),103% (inactive)
6,FC(F)(F)c1cccc(Nc2nc(-c3ccccc3)nc3ncccc23)c1,13.3% (inactive)
7,O=C(Nc1ccc(Cl)cc1)c1cc2ccccc2cc1OP(=O)(O)O,32% (inactive)
8,COC(=O)/C(=C\c1c(-c2ccccc2)[nH]c2ccccc12)S(C)(=O)=O,26.8% (inactive)
9,Nc1ccc(C2c3ccccc3Oc3ccccc32)cc1,102% (inactive)
10,N#CC(C#N)=Cc1c(-c2ccccc2)[nH]c2ccccc12,44.6% (inactive)
11,CCCCc1ccc(NS(=O)(=O)c2cc3c4c(c2)CCN4C(=O)CC3)cc1,5.78% (active)
12,O=C(CSc1ncccc1C(=O)O)Nc1ccc(Oc2ccccc2)cc1,105% (inactive)
13,N#C/C(=C\c1c(-c2ccccc2)[nH]c2ccccc12)C(=O)c1ccccc1,53.6% (inactive)
14,O=C1/C=C/[C@@H](O)[C@@H]2C[C@@H](O)C[C@H]2/C=C/CCCCO1,11.7% (inactive)
15,CCCC(c1nnnn1C1CCCCC1)N1CCN(C(=O)c2ccco2)CC1 (stereo not drawn),60.8% (inactive)
16,Nc1nc(Nc2cccc(F)c2)nc2ccccc12,77.3% (inactive)
17,CC(C)(C)c1ccc(C2CC(=O)C3=C(C2)Nc2ccccc2N(C(=O)c2ccccc2Cl)C3c2ccc(F)cc2)cc1 (stereo not drawn),10.3% (inactive)
18,O=CCCCC(O)C=O (stereo not drawn),106% (inactive)
19,CN(O)c1nc(N(C)O)nc(N2CCOCC2)n1,29.3% (inactive)

# Tested on: SF-295 CNS
# Assay: as above
# Conditions: 10 µM unless noted
row,SMILES,growth
1,CSc1nc2c(c(=O)n1C)N=C1c3ccccc3C(=O)C1C(c1ccccc1)N2 (stereo not drawn),-10.6% (active)
2,CC/C=C\C[C@H](O)C/C=C1/C(=O)C=C[C@@H]1C/C=C\CCCC(=O)OCCS(=O)(=O)c1ccccc1,100% (inactive)
3,CSc1nc2c(c(=O)[nH]1)N=C1c3ccccc3C(=O)C1C(c1ccc(F)cc1)N2 (stereo not drawn),-29% (active)
4,CCOC(=O)c1c2c(n3cccc(Cl)c13)C(=O)c1ncccc1C2=O,63.9% (inactive)
5,O=C(NN1C(=O)CSC1c1ccc(Cl)cc1)c1[nH]c2ccc(F)cc2c1-c1ccccc1 (stereo not drawn),8.34% (active)
6,COc1ccc(-n2c(C(O)c3ccccc3)nn(CN3CCOCC3)c2=S)cc1 (stereo not drawn),79.7% (inactive)
7,CCCC(=O)CC(C)=O.CCCC(=O)CC(C)=O.[Cu],103% (inactive)
8,COc1ccc(C2Nc3ncnc(N)c3N=C3c4ccccc4C(=O)C32)cc1 (stereo not drawn),96.9% (inactive)
9,Nc1nc(N)c2c(n1)NC1(C=C(O)c3ccccc31)C1=C(N2)c2ccccc2C1=O (stereo not drawn),109% (inactive)
10,OC(c1ccccc1)c1nnc(SCc2ccccc2)n1Cc1ccccc1 (stereo not drawn),83.4% (inactive)
11,CC(=O)O[C@@H]1/C=C/C(=O)N[C@@H](C)CCC/C=C/[C@@H]2CCC[C@H]21,98.6% (inactive)
12,COc1ccc(C2Nc3nc(OC)n(C)c(=O)c3N=C3c4ccccc4C(=O)C32)cc1 (stereo not drawn),6.96% (active)
13,Cn1c2c(c(=O)[nH]c1=O)NC1=C(C(=O)c3ccccc31)C1(C=C(O)c3ccccc31)N2 (stereo not drawn),135% (inactive)
14,O=C(Nc1ccc(Cl)cc1)c1cc2ccccc2cc1OP(=O)(O)O,-7.61% (active)
15,COC(=O)/C(=C\c1c(-c2ccccc2)[nH]c2ccccc12)S(C)(=O)=O,32% (inactive)
16,Nc1ccc(C2c3ccccc3Oc3ccccc32)cc1,89% (inactive)
17,N#CC(C#N)=Cc1c(-c2ccccc2)[nH]c2ccccc12,31.6% (inactive)
18,N#C/C(=C\c1c(-c2ccccc2)[nH]c2ccccc12)C(=O)c1ccccc1,37.1% (inactive)
19,O=C1/C=C/[C@@H](O)[C@@H]2C[C@@H](O)C[C@H]2/C=C/CCCCO1,21.9% (inactive)
20,CN(O)c1nc(N(C)O)nc(N2CCOCC2)n1,-30.2% (active)
